D2 PAM-1 – Beta-Arrestin HTS for Positive Allosteric Modulators of the Human D2 Dopamine Receptor: Potentiators. 0.23% of 360,000 active. DiscoveRx D2 beta-arrestin cells, luminescence, 90 min; 100% = 57 uM dopamine signal. D(2) dopamine receptor (Homo sapiens), P14416. potentiation, % (concentration not given with the values); in the data active = potentiation above about 50%; inconclusive = mostly about 30% to 49%
Target sequence (P14416 whole entry, looked up): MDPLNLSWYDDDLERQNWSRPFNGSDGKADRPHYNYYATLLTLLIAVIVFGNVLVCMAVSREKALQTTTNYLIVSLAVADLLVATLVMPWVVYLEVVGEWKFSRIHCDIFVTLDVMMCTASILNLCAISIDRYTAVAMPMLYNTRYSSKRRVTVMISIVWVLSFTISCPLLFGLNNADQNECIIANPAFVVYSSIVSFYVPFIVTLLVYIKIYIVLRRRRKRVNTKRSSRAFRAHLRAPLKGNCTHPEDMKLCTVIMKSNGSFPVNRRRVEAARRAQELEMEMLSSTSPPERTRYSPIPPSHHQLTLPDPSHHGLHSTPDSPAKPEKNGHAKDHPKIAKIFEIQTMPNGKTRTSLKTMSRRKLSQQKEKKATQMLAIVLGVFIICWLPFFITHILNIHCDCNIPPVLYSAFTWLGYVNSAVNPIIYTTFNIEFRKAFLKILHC
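PathHunter beta-arrestin assay in DiscoveRx D2 cells. Compounds were added with an EC20 of dopamine (50 nM final) for 90 min at 37 deg C. Luminescence was read 1 h after detection reagent, with 57 uM dopamine as the EC100 control.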
D2 PAM-2 – HTS Assay for Positive Allosteric Modulators of the Human D2 Dopamine Receptor: Primary Screen for Potentiators. D(2) dopamine receptor (Homo sapiens), P14416. HEK293 T-REx D2, calcium flux, EC20 dopamine potentiation. potentiation, % at 10 µM. 0.34% of 340,000 active. AID 485347, 2010;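 active = potentiation over 3 SD above the plate norm, cut at about 30% in these data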; also: 0% is about no effect
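Tetracycline-induced Hek293 Trex D2 cells, force-coupled to calcium, loaded with no-wash calcium dye. Compound added with 180 s kinetic read for agonism, then EC20 dopamine and a further 180 s read for potentiation.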
D2 ag-1 – HTS Assay for Allosteric Agonists of the Human D2 Dopamine Receptor: Primary Screen for Agonists. D(2) dopamine receptor (Homo sapiens), P14416. HEK293 T-REx D2 cells, calcium flux agonist mode. activation, % at 2 µM. 0.53% of 340,000 active. AID 485358, 2010;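 active = activation over 3 SD above normal in the single-dose calcium agonist read, cut at about 30% in these data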; also: 0% is about no effect
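Tetracycline-induced HEK293 T-REx cells with force-coupled D2 receptor, plated overnight at 30 C, loaded with no-wash calcium dye. After a 10 s baseline, compound was pin-added and calcium flux read kinetically for 180 s; calcium rises flagged agonists.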
D2 ag-2 – Beta-Arrestin HTS for Positive Allosteric Modulators of the Human D2 Dopamine Receptor: Agonists. 0.084% of 360,000 active. AID 624465, 2012. DiscoveRx PathHunter D2 beta-arrestin, luminescence, 90 min; 100% = 57 uM dopamine signal. activation, % (no concentration beside the values). D(2) dopamine receptor (Homo sapiens), P14416; in the data active = activation above about 40%; inconclusive = between about 15% and that limit
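DiscoveRx PathHunter D2 beta-arrestin cells (2,100/well) attached overnight, then compound-stimulated 90 min at 37 C in HBSS/10 mM HEPES/0.1% Tween-20 buffer; beta-galactosidase complementation read by luminescence after 1 h at ambient temperature. Dopamine 57 uM final (EC100) as control.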
D2 antagonist – HTS Assay for Allosteric Antagonists of the Human D2 Dopamine Receptor: Primary Screen for Antagonists | D(2) dopamine receptor (Homo sapiens), P14416 | HEK293 TREx D2 cells, calcium flux, dopamine EC80 | inhibition, % at 10 µM | 2% of 340,000 active | AID 485344, 2010; in the data active = inhibition above about 30%; inactive = below that, where a call was filed; also: 0% is about no effect
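Antagonism is scored as inhibition of an EC80 dopamine-evoked calcium signal in a force-coupled, tetracycline-inducible HEK293 T-REx D2 line, with compound present 180 s before agonist.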
* marks the source's active call; other numbers are inactive results; u = inconclusive; x = no result shown; ! = a repeat was not active. An excerpt weighted towards active compounds, which were near 2.4% of everything screened.

SMILES	D2 PAM-1	D2 PAM-2	D2 ag-1	D2 ag-2	D2 antagonist
CN(CC(=O)Nc1cccc(F)c1)C(=O)c1cc([N+](=O)[O-])ccc1N1CCCCC1	-26.4	-0.4	-1.5	-4.8	41.6*
CCCn1c(SCC(=O)N2c3ccccc3CC2C)nnc1-c1ccco1 (configuration not stated)	-6.3	43.4*	0.6	-0.9	-20.6
O=C(Nc1cccc(-c2ccc(N3CCOCC3)nn2)c1)c1ccc(Cl)cc1	20.3	-15.2	0.0	0.5	30.6*
O=C(CC12CC3CC(CC(C3)C1)C2)NCC(c1ccc(F)cc1)N1CCOCC1 (configuration not stated)	-4.4	3.1	2.6	0.6	40.1*
CCCN1CNC(=S)N(c2ccc(C(=O)OCC)cc2)C1	3.4	-3.6	-0.3	-2.7	-1.1
Cc1ccc(C(NC(N)=O)c2ccccc2)cc1 (configuration not stated)	-1.7	4.6	0.5	1.0	39.8*
COc1ccc(C2C(=O)N(C3CCCCCC3)CC(=O)N2CCC2=CCCCC2)cc1 (configuration not stated)	x	-17.4	1.0	x	x
CS(=O)(=O)NCCNC(=O)c1cc(OCC(F)(F)F)ccc1OCC(F)(F)F	-0.8	-3.3	0.3	-3.5	30.8*
COc1ccc(CCNC(=O)Cn2nnc(C(=O)Nc3ccc(Br)cc3)c2N)cc1OC	-2.0	56.2*	0.9	12.6	-42.7
CCOC(=O)c1c(-c2ccc(C)cc2)cn2ccccc12	-16.1	-8.6	0.9	-2.0	6.9
C/C(Cn1nnc([N+](=O)[O-])n1)=N\NC(=O)c1ccccc1O	5.4	-4.2	0.3	u	-0.7
COc1ccc(NC(=O)Cc2ccccc2)cc1	-4.4	9.9	1.0	-3.9	-10.1
COc1ccc(N2C(=O)C(CC(=O)Nc3ccc(F)cc3)N(Cc3ccc4c(c3)OCO4)C2=O)cc1 (configuration not stated)	x	-22.5	0.3	x	x
Cc1ccc(NC(=O)C(=O)c2cc(C)n(-c3ccc(F)cc3)c2C)cc1C	x	-4.8	-1.4	x	x
Cc1cc2oc(=O)cc(CSc3nnc(-c4cccs4)o3)c2cc1C(C)C	1.2	-9.3	0.5	-3.5	36.4*
CCSC(=O)N1c2ccc(OC)cc2C=CC1C#N (configuration not stated)	-10.0	x	x	-0.2	x
O=C(CCc1nnc(-c2ccc(-c3ccccc3)cc2)o1)N1CCCCC1	-5.6	16.0	1.4	6.9	62.2*
CNS(=O)(=O)c1cn(CC(=O)Nc2ccc(C(C)=O)cc2)cc1S(=O)(=O)NC	x	-5.8	0.7	x	x
COc1ccccc1N1CCN(CCC(=O)Nc2cccc(F)c2)CC1	-41.6	-31.7	20.7	2.2	x
O=S(=O)(N/N=C/c1ccc(N2CCOCC2)cc1)c1ccc(Br)cc1	-8.4	30.9*	0.1	-2.2	1.9
Cc1cccc(CCN=c2c([N+](=O)[O-])nn(-c3ccccc3)n2O)c1	5.7	-0.8	-0.4	13.5	-9.0
O=C(CNS(=O)(=O)c1ccccc1)OCC(=O)c1ccc([N+](=O)[O-])cc1	11.2	3.4	-0.4	13.5	-6.3
CC(=O)CC(c1ccccc1)S(=O)(=O)c1ccc([N+](=O)[O-])cc1 (configuration not stated)	-5.3	-6.4	0.5	-5.9	70.3*
Cc1ccc(CN(C(=O)COc2ccccc2[N+](=O)[O-])c2ccccn2)cc1	x	-27.2	x	x	x
Cc1cc(C)cc(Oc2coc3c(CN4CCN(C)CC4)c(O)ccc3c2=O)c1	x	-11.0	-1.8	x	x
SMILES	D2 PAM-1	D2 PAM-2	D2 ag-1	D2 ag-2	D2 antagonist
COc1ccc(NC(=O)CNS(=O)(=O)c2ccc(Cl)cc2)cc1	0.7	44.9*	0.2	0.7	-4.0
COc1ccc(C)cc1NC(=O)c1c2c(nc3ccccc13)C(=O)N(C1CCCCC1)C2	x	4.2	1.2	x	x
CC(C)(O)C#Cc1ccc(CN2CCN(C3CCCCC3)C(CCO)C2)cc1 (configuration not stated)	-1.9	-0.2	0.1	1.8	5.7
Cc1ccc(CN2CCSc3ccc(C(=O)N4CCN(c5cc(C)ccc5C)CC4)cc32)cc1	x	-1.6	0.0	x	x
CCN(CC)S(=O)(=O)c1ccc(NC=C(C#N)C#N)cc1	-1.7	-2.1	-0.2	2.7	74.1*
O=C(Nc1nnc(-c2ccccc2F)s1)C1CCCO1 (configuration not stated)	2.3	0.6	0.7	-1.4	39.7*
Cc1ccc(C)c(NC(=O)CCN2CCc3ccccc3C2)c1	-8.3	-19.7	1.2	-1.4	31.3*
Clc1ccccc1OCCN1CCC(Cc2ccccc2)CC1	-14.2	-19.9	0.1	1.1	63.3*
COC(=O)c1cc(S(=O)(=O)Nc2cc(OC)cc(OC)c2)c[nH]1	-1.1	-0.5	0.4	2.4	-5.5
Fc1ccc(CN2CCC(Cc3ccccc3)CC2)cc1F	-6.1	-15.5	0.5	-0.1	-17.9
CC(C)(C)C1CCC(OCC(O)CN2CCCC2)CC1 (configuration not stated)	2.2	12.5	-0.5	-6.6	-8.1
COC(=O)c1c(-c2cccs2)csc1NC(=O)c1ccc(C)cc1	x	13.8	2.4	x	x
COc1cc(NC(=O)c2cccc3c(-c4cccnc4)coc23)cc(OC)c1OC	8.9	x	x	43.5*	x
O=C(COC(=O)c1cc[n+]([O-])cc1)NCCc1ccc(Cl)cc1Cl	0.4	-1.3	1.1	-14.5	33.7*
CN(CCC(=O)Nc1ccc(Cl)cc1)Cc1ccccc1	-27.6	-26.3	-0.6	-10.0	45.2*
COc1cc(-c2cc(=O)c3c(O)c(OC)c(OC)c(O)c3o2)ccc1O	87.9*	17.4	-0.1	8.8	0.0
CC[C@H](C)C(=O)O[C@H]1CCC=C2C=C[C@H](C)[C@H](CC[C@@H]3C[C@@H](O)CC(=O)O3)[C@H]21	-9.6	-5.6	2.4	1.9	38.1*!
Cc1cc2n(n1)C(c1ccccc1)CC(c1ccc(Br)cc1)=N2 (configuration not stated)	9.8	-2.2	7.8	6.2	51.6*
CC(C)OP(=O)(c1ccc(N(C)C)cc1)C(O)c1ccncc1 (configuration not stated)	-2.1	5.3	0.2	-0.7	31.7*
COc1cc(O)c(C(CCN2CCN(c3ccccc3)CC2)c2ccc(N(C)C)cc2)c(OC)c1 (configuration not stated)	-24.2	-16.5	0.7	-0.6	32.1*
CCC(C)NC(=O)Cn1c(=O)n(-c2cc(OC)cc(OC)c2)c(=O)c2ccccc21 (configuration not stated)	x	-5.1	x	x	x
CCc1cccc(NC(=O)C2CCN(S(=O)(=O)c3ccc4c(c3)NC(=O)CO4)CC2)c1	-9.6	-24.7	-0.3	4.8	30.3*
CCOC(=O)c1[nH]c2ccc(OCC)cc2c1NC(=O)CN1CCN(c2ccccn2)CC1	14.5	-4.7	0.8	-2.8	36.1*
COCc1nnc(NC(=O)c2ccc(S(=O)(=O)N3CCCCCC3)cc2)o1	-2.2	31.9*	0.5	0.1	7.1

Source: PubChem
